# Rows were chosen to be rich in hits. Some 2% of all compounds tested hit in one or more screens of this group.
# Mcl1-Noxa inh: Mcl-1/Noxa binding inhibitors, primary screen, biochemical, TR-FRET, 1536-well | Induced myeloid leukemia cell differentiation protein Mcl-1 (Homo sapiens), Q07820 | TR-FRET Mcl-1/Noxa peptide binding, 2 h | inhibition, % at 21.7 µM | actives 1.5% (n = 220,000);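 active means compounds that cut the protein-peptide binding signal by more than 50% relative to plate controls in a single-dose test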;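 further: His-tagged Mcl-1 with rhodamine Noxa BH3 peptide and terbium anti-His antibody; 0% = Mcl-1 plus Noxa peptide wells and 100% = peptide-only wells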
# MCL1 BIM primary: inhibitors of MCL1 binding to BIM-BH3, primary screen, biochemical, fluorescence polarization; GST-MCL1 / FITC-Bim-BH3 fluorescence polarization; inhibition, % at 10.9 µM; actives 0.68% (n = 320,000);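 active means inhibition above the mean inhibition of all tested compounds plus 3 SD, set per campaign, cut at about 40% in these data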;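 further: 0% = DMSO wells and 100% = unlabeled Bim-BH3 peptide control; higher means more loss of mP so more displacement of Bim peptide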
# Mcl1-Bid inh: Mcl-1/Bid binding inhibitors, primary screen, biochemical, TR-FRET, 1536-well; TR-FRET Mcl-1/Bid-Dy647 peptide binding; Induced myeloid leukemia cell differentiation protein Mcl-1 (Homo sapiens), Q07820; inhibition, % at 21.7 µM; actives 0.97% (n = 220,000);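 active means compounds that cut the binding signal by more than half at the single screening dose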;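 further: His-tagged Mcl-1 with europium anti-His antibody binding Bid BH3 peptide; 0% = Mcl-1 plus peptide wells and 100% = peptide-only wells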
# Bim-Mcl-1: inhibitors of Bim peptide binding to Mcl-1, primary screen, biochemical, bead-based flow cytometry, multiplex; inhibition, % at 10 µM; actives 0.1% (n = 190,000); Bim peptide-Mcl-1 binding; Induced myeloid leukemia cell differentiation protein Mcl-1 (Homo sapiens), Q07820; in the data active means inhibition above about 40%;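 further: 0% = no compound tracer wells and 100% = peptide blocker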
# BCLXL inh confirm: Bcl-xL inhibitors blocking Bim BH3 binding, confirmation, counter-screen for MCL1 inhibitor project, biochemical, fluorescence polarization | actives 54% (n = 1,700) | GST-Bcl-xL / FITC-Bim BH3 peptide FP binding | shares compounds with MCL1 BIM primary | AID 2166, 2009 | inhibition, % at 10.9 µM;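 active means inhibition above a cutoff equal to the mean inhibition of all tested compounds plus 3 SD, cut at about 30% in these data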;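 further: 0% = DMSO wells and 100% = unlabeled Bim BH3 control peptide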
# Target sequence (Q07817 whole entry, looked up): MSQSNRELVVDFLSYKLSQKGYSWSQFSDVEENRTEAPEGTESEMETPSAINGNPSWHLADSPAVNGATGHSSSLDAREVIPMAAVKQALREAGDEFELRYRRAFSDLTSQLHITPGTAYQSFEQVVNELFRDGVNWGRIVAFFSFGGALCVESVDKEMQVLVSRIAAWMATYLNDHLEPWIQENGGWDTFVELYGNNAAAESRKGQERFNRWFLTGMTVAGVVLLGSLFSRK
# MCL1 inh confirm: inhibitors of MCL1 binding to BIM-BH3, confirmation, biochemical, fluorescence polarization, triplicate | shares compounds with MCL1 BIM primary | actives 61% (n = 1,700) | GST-MCL1 / FITC-Bim-BH3 fluorescence polarization | inhibition, % at 10.9 µM;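 active means inhibition above the average of all tested compounds plus 3 SD, cut at about 40% in these data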;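 further: 0% = DMSO wells and 100% = unlabeled Bim-BH3 control peptide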
# * marks the source's active call; other numbers are inactive results; / = not tested or not shown; + = active, no number.
SMILES,Mcl1-Noxa inh,MCL1 BIM primary,Mcl1-Bid inh,Bim-Mcl-1,BCLXL inh confirm,MCL1 inh confirm
Cc1ccc(C)c(C(C)NC(=O)CC#N)c1 (stereo unspecified),4,42*,-36,2,0,-1
COc1ccccc1NC(=O)Cn1c(O)c(N=NC(=O)c2ccccc2O)c2ccccc21,36,50*,34,3,19,62*
O=C(CCCn1nnnc1CN1CCOCC1)N1CCN(c2ccccc2F)CC1,/,11,/,/,/,/
CN1C(=O)/C(=C/c2ccc(-c3ccccc3[N+](=O)[O-])o2)SC1=Nc1ccc(Cl)c(C(=O)O)c1,108*,74*,34,47*,23,40
CCC(=O)NCc1cc(-c2nn(C)c(=O)c3ccccc23)ccc1C,5,3,5,-2,/,/
Cc1cccc(NC(=O)C2CCCN2/C=C/C(=O)C(F)(F)F)c1C (stereo unspecified),14,-2,-44,-3,/,/
COc1cccc(C2=CC(c3ccc(C)cc3)n3ncnc3N2)c1 (stereo unspecified),7,60*,-29,0,30,42*
Cc1cc(C)c2c(n1)sc1c(=O)[nH]c(SCc3ccccc3)nc12,7,2,2,-2,/,/
O=C(C1CCC(=O)N(C2CCCCCC2)C1)N1CCN(c2ccccc2Cl)CC1 (stereo unspecified),/,57*,/,/,10,-4
O=C(/C=C/c1cccs1)N1CCCCC1,7,5,-20,0,/,/
O=c1[nH]c2cc3c(cc2cc1CN(Cc1ccc2c(c1)OCO2)Cc1nnnn1CC1CCCO1)OCO3 (stereo unspecified),13,74*,-14,-2,10,7
Cc1c(N)cc(N)cc1C(=O)O,1,166*,-149,/,67*,44*
CNc1ccccc(-c2ccc3ccccc3n2)c1=O,43,58*,-91,2,79*,95*
CCN1CCc2c(sc(N)c2C(N)=O)C1,14,64*,-145,12,30,34
COc1ccc(OCCC(=O)OCC(=O)NCc2ccccc2OC)cc1,/,-5,/,/,/,/
Cc1c2ccccc2nc2c(F)c(N(C)C)c(F)c(F)c12,-50,122*,-36,-2,120*,134*
COc1ccc(CC(=O)NC(C)c2ccc(S(N)(=O)=O)cc2)cc1S(=O)(=O)N1CCOCC1 (stereo unspecified),/,5,/,/,/,/
N=C1/C(=C\c2ccc(-c3cccc(C(=O)O)c3)o2)C(=O)N=C2SC=C(c3ccccc3)N12,93*,41*,98*,/,10,35
O=C(OCC(=O)N1CCN(c2ccccc2)CC1)c1ncc(Cl)c(Cl)c1Cl,/,-4,/,/,/,/
COc1ccc(-c2cc3cc(-c4cc(OC)c(OC)c(OC)c4)ccc3o2)cc1,/,1,/,/,/,/
Cc1cccn2c(=O)c3cc(C(=O)NCC4CCCO4)c(=N)n(C4CCCC4)c3nc12 (stereo unspecified),/,1,/,/,/,/
CC(C)=CCC/C(C)=C/CN(CC(C)O)CC(C)O (stereo unspecified),10,1,-41,-1,/,/
C=CCN1C(=O)/C(=C/c2ccc(O)cc2)S/C1=N/c1nccs1,14,-33,-60,-1,/,/
COc1ccc(-n2c(C)ccc2-c2ccccc2)cn1,/,128*,/,/,89*,108*
Cc1cc2[nH]c(=O)c(=O)[nH]c2cc1S(=O)(=O)Nc1cccc(Cl)c1,/,9,/,/,/,/
c1ccc(Nc2nc3ccccc3n3nnnc23)cc1,1,61*,-5,-2,34*,33
CNC(=O)[C@H]1O[C@@H](n2cnc3c(NCc4cccc(I)c4)ncnc32)[C@H](O)[C@@H]1O,/,-2,/,/,/,/
N#C/C(=C/c1ccc(-c2ccccc2[N+](=O)[O-])o1)C(N)=O,23,1,-37,2,/,/
O=C(N=Nc1c(O)[nH]c2ccccc12)c1cccc(S(=O)(=O)Nc2ccccc2Cl)c1,32,10,-17,-3,/,/
